Consider 91 compounds from PubChem BioAssay AID1851 (National Center for Advancing Translational Sciences (NCATS), 2009).

What is called AC50 is the midpoint of the concentration-response curve, whichever way the signal moves.

Where “and” joins values, the source holds several entries; their conditions need not be identical. Identical values can stand only once. The campaign covered roughly 16,000 compounds. About 4,000 (25%) were called active. Another 26% or so got no clear call; they are omitted. Calls follow the shape of the dose curve; as a rule, active = well fitted curve in the direction sought with a large enough effect; inconclusive = small, poorly fitted or top-dose-only effect, or effect the other way; inactive = no such curve, though single readings can be large or run the other way. Only a sample is shown. A structure can be active in one record and inactive in another.
% is scaled to controls: 0 for no effect and ±100 for the full control effect.

For the assay, the target named is Cytochrome P450 2C9 (Homo sapiens) (UniProt P11712). Description: Cytochrome panel assay with activity outcomes. The following applies: recombinant CYP, pro-luciferin dealkylation, luminescence, p450-cyp2c9; series mostly up to 57.1 µM.
Sequence of Cytochrome P450 2C9 (Homo sapiens) (P11712 whole entry, looked up): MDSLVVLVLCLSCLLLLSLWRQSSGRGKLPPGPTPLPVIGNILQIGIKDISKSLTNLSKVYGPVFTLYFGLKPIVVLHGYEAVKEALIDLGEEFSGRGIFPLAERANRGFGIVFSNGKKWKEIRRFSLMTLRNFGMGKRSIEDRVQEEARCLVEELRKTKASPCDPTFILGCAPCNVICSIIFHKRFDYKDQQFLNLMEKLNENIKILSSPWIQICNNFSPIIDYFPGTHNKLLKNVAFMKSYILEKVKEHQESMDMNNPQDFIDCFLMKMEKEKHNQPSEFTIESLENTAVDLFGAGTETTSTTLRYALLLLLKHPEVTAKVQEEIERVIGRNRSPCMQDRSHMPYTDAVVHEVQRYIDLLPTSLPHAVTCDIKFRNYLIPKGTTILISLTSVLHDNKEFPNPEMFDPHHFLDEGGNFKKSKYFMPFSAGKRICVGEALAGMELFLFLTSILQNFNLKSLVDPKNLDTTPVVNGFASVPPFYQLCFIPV
On to `CCC(C)NC(=O)c1cnn2c(C)c3c(nc12)CCCC3` (stereo unspecified), for which the AC50 entry is “inactive”. As to `COc1cccc(Nc2ncc3nc(-c4cccs4)c(=O)n(CCC#N)c3n2)c1`, the AC50 entry is “inactive”.

As to `O=[N+]([O-])c1cccc(/C=N/Nc2cc(Cl)nc(-c3ccccc3)n2)c1`, the AC50 entry was “inactive”. `CCN(CC)C(=O)Cn1cc(/C=C(\C#N)C(=O)N2CCN(c3ccccc3)CC2)c2ccccc21`: the concentration at half-maximal activity (AC50) is 3.55 µM (active). `C/C(=C(/CCO)SSC[C@@H]1CCCO1)N(C=O)Cc1cnc(C)nc1N`: the AC50 result was “inactive”. Turning to `O=C(O)CC1(C(=O)O)CCCCC1`, the activity, negative = inhibition was -2.68% [at 11.4 µM] (inactive).

Regarding `Cc1cc(N)c2ccccc2[n+]1CCCCCCCCCC[n+]1c(C)cc(N)c2ccccc21`, the AC50 entry was “inactive”. Consider `Cc1ccc(C)c(NC(=O)NCc2ccc(Cl)cc2)c1`, for which the activity, negative = inhibition is -2.65% [at 11.4 µM] (inactive). `CC1CCC(C(=O)NC(C(=O)N2CCC(N3CCCCC3)CC2)C(C)C)CC1` (stereo unspecified): the AC50 result is “inactive”. With `COc1ccc(O[C@H]2C=C[C@@H](c3ccccc3)O[C@H]2COC(=O)CC/C(C)=N/OCC[C@@H]2C=C[C@H](OC(C)=O)[C@H](COC(C)=O)O2)cc1`, the AC50 is 3.98 µM (active). With `O=C(O)CN1CCN(Cc2ccc(F)cc2Cl)C1=O`, the AC50 is 0.316 µM (active). The same measure, in the same setting: with `Cc1nc2cnc(N(C)C)nc2n(C)c1=O` the entry was “inactive”; with `COc1ncc2nc(-c3cccc(C#N)c3)c(=O)n(CCC#N)c2n1`, “inactive”.

With `O=C(/C=C/c1ccco1)NC(=S)Nc1ccc(N2CCOCC2)c(Cl)c1`, the half-maximal activity concentration (AC50) was 4.47 µM (active).

Regarding `COc1cccc(OC)c1OCCCN1CCOCC1`, the AC50 result is “inactive”. Consider `c1ccc(-c2noc(CSc3nnnn3C3CCCCC3)n2)cc1`, for which the half-maximal activity concentration (AC50) was 3.55 µM (active).

As to `COc1ccc(C2=NC(C(F)(F)F)(C(F)(F)F)c3c(n(C)c(=O)n(C)c3=O)N2)cc1`, the AC50 is 8.91 µM (active). Consider `Cc1c(N(C)CS(=O)(=O)O)c(=O)n(-c2ccccc2)n1C`, for which the activity, negative = inhibition is -0.666% [at 25.6 µM] (inactive). Turning to `Cn1c(=O)[nH]c(=O)c2c1nc(CN1CCOCC1)n2CCCO`, the AC50 entry was “inactive”. In the case of `Cc1ccc(N(Cc2ccc([N+](=O)[O-])cc2)C(=O)c2ccco2)cc1`, the AC50 was 3.16 µM (active). Take `C[N+]1(CCCC[N+]2(C)CCCCCCC2)CCCCCCC1`: the activity, negative = inhibition is -4.37% [at 11.4 µM] (inactive). `N=c1nc(N2CCCCC2)cc(N)n1O`: the AC50 entry is “inactive”. Turning to `COC(=O)[C@@]1(Cc2ccccc2)[C@H]2c3cc(C(=O)N4CCCC4)n(Cc4cc(F)cc5c4OCOC5)c3C[C@H]2CN1C(=O)c1ccccc1`, the AC50 was 0.316 µM (active). Consider `Cc1c(C=O)c2ccccn2c1C(=O)c1ccncc1`, for which the half-maximal activity concentration (AC50) is 7.94 µM (active).

For `CN(Cc1ccco1)c1ccnc(-c2cccc(NS(C)(=O)=O)c2)n1`, the activity, negative = inhibition was -11.7% [at 2.29 µM] (inactive). In the case of `CCCN[C@@H](C)C(=O)Nc1ccccc1C`, the AC50 result is “inactive”.

As to `CSc1nnnc2ccccc12`, the activity, negative = inhibition was 14.9% [at 11.4 µM] (inactive).

Regarding `CCOC(=O)N1CCN(C(=O)c2ccc3nc(SCc4ccc(F)cc4)n(C)c3c2)CC1`, the concentration at half-maximal activity (AC50) was 1.58 µM (active).

Consider `C[C@@](Cc1ccc(O)c(O)c1)(NN)C(=O)O`, for which the AC50 entry is “inactive”.

Consider `CCOc1ccc(-c2cc(CCCC(=O)Nc3cc(OC)ccc3OC)no2)cc1`, for which the AC50 is 2.24 µM (active).

Take `CCCCCCCCCCCCCCCC(=O)C(F)(F)F`: the AC50 entry is “inactive”. On the same count and under the same terms, with `c1cc(-c2sc(-c3ccncc3)c(-c3ccncc3)c2-c2ccncc2)ccn1` the figure was 2 µM (active); with `O=c1nc(N2CCCCCC2)nc(N2CCCCCC2)[nH]1`, “inactive”. Turning to `Oc1ccc(Cn2c(-c3ccc(O)cc3)nc3ccccc32)cc1`, the activity, negative = inhibition was 9.3% [at 11.4 µM] (inactive). Take `C[C@@H]1CCN=C(N)S1`: the AC50 result is “inactive”.

As for `NC(=O)C1(N2CCCCC2)CCN(C(=O)c2cccn3c(=O)c4cc(Cl)ccc4nc23)CC1`, the AC50 was 3.98 µM (active). Take `CN(C)C(=O)c1ccc(-c2cncnc2NC2CCNCC2)cc1`: the activity, negative = inhibition is 15.8% [at 2.29 µM] (inactive). Turning to `CC1CN(C(=S)NC(=O)c2ccc([N+](=O)[O-])cc2)CC(C)O1` (stereo unspecified), the AC50 result is “inactive”.

Turning to `CCOC(=O)c1ccc(N/C(=N\S(=O)(=O)c2ccccc2C)c2ccccc2)cc1`, the half-maximal activity concentration (AC50) was 3.98 µM (active). Take `COC(=O)C/C=C\[C@H](C)[C@H](CO)NS(=O)(=O)c1ccc(C)cc1`: the activity, negative = inhibition was 0.902% [at 11.4 µM] (inactive). Still for that read-out and setting: with `Cc1cccc(CNc2cc(-c3ccc(N(C)C)cc3)ncn2)c1` the figure was -14.7% [at 2.29 µM] (inactive). On to `CCCC[P+](CCCC)(CCCC)Cc1ccc(NC(=O)[C@@H](Cc2ccc3ccccc3c2)NC(=NC2CCCCC2)NC2CCCCC2)cc1`, for which the AC50 result was “inactive”. Turning to `Nc1ccc(N(S(=O)(=O)c2ccccc2)S(=O)(=O)c2ccccc2)c(Cl)c1`, the half-maximal activity concentration (AC50) was 3.16 µM (active). Still for that read-out and setting: to `COC(=O)C(C)(C(=O)OC)c1ccc([N+](=O)[O-])cn1` belongs “inactive”; to `CCc1nnc(NC(=O)CCC(=O)NCc2ccccc2OC)s1`, “inactive”.

With `COC(=O)N1CCC2(CCCN(C(c3ccccc3)c3ccccc3)C2)CC1`, the half-maximal activity concentration (AC50) was 31.6 µM (active).

With `c1ccc2nc(C3=NCCN3)ccc2c1`, the AC50 entry is “inactive”.

Take `COC(=O)[C@H](N)Cc1ccc(Cl)cc1`: the AC50 entry is “inactive”. `CCC(C)(C)n1nnnc1C(c1ccc(C)cc1)N1CCC(C)CC1` (stereo unspecified): the concentration at half-maximal activity (AC50) was 28.2 µM (active). For `O=C(Nc1nnc(C2CC2)s1)C1Cc2ccccc2CN1S(=O)(=O)c1ccccc1F` (stereo unspecified), the concentration at half-maximal activity (AC50) was 3.16 µM (active). As for `O=C(O)[C@@H]1CCCN1Cc1cc2ccccc2c2ccccc12`, the activity, negative = inhibition was -0.145% [at 11.4 µM] (inactive). The same measure, in the same setting: with `CC(C)c1ccccc1S(=O)c1ccccc1C(C)(C)O` (stereo unspecified) the figure was -18.2% [at 11.4 µM] (inactive); with `CN(C)Cc1ccc(O)c(CN(C)C)n1`, 7.12% [at 11.4 µM] (inactive). As to `CC1CCCC(C)N1CC(O)COCC1COc2ccccc2O1` (stereo unspecified), the AC50 result was “inactive”.

As to `CN(C)c1nc(NCc2ccccc2)nc(N/N=C/c2ccc(Cl)cc2Cl)n1`, the AC50 entry is “inactive”. For the compound `O=C(O)C[C@H](NC(=O)CP(=O)(O)O)C(=O)O.[NH-][C@@H]1CCCC[C@@H]1[NH-].[Pt]`, the activity, negative = inhibition was -7.92% [at 11.4 µM] (inactive). Regarding `O=c1ccc2cc(O)c(O)cc2o1`, the AC50 result was “inactive”. For `CN(C)CCC[C@@]1(c2ccc(F)cc2)OCc2cc(C#N)ccc21`, the AC50 result was “inactive and 3.16 µM (active)”. For the compound `CC(=O)O[C@]1(C)N=NC2(CCCCC2)O1`, the activity, negative = inhibition was 16.8% [at 11.4 µM] (inactive). Regarding `CN1CCN(c2ncc3nc(-c4ccc(Cl)cc4)c(=O)n(Cc4cccs4)c3n2)CC1`, the AC50 entry was “inactive”. As for `Nc1ccc(S(=O)(=O)NC(=O)c2ccccc2)cc1`, the AC50 entry is “inactive”.

As to `COc1ccccc1CNc1ccnc(-c2cccc(C#N)c2)n1`, the activity, negative = inhibition is -24.8% [at 2.29 µM] (inactive). For the compound `Cc1ccc(C)c(OCCCC(C)(C)C(=O)O)c1`, the AC50 is 6.31 µM (active). In the case of `O=C(O)C1=CCCNC1`, the AC50 result is “inactive”.

As for `O=C(c1ccncc1)N1CCC2(CC1)CCN(c1ncccn1)CC2`, the AC50 is 15.8 µM (active).

On to `O=C(NCC1CCCO1)c1nn2c(c1Cl)NC(c1ccc(F)cc1)CC2C(F)(F)F` (stereo unspecified), for which the AC50 was 25.1 µM (active). As to `CN(C)CCCc1c2ccccc2nc2ccc(Cl)cc12`, the activity, negative = inhibition was 11.6% [at 11.4 µM] (inactive). Turning to `O=C(SCc1cccc2ccccc12)c1ccc(Cl)cc1`, the activity, negative = inhibition was -1.66% [at 11.4 µM] (inactive). In the case of `COc1ccc(NC(=O)CSc2nc(-c3ccc(C)cc3)cc(C(F)(F)F)c2C#N)cc1`, the AC50 was 0.794 µM (active). Same read-out and setting: to `O=C1CCc2cc(OCCCCc3nnnn3C3CCCCC3)ccc2N1` belongs “inactive”. As to `NNS(=O)(=O)c1cc(C(=O)O)cc(C(=O)O)c1`, the activity, negative = inhibition was -5.43% [at 11.4 µM] (inactive). Take `CCCc1nc2ccccc2c(C(=O)OCC(=O)Nc2cccc(S(=O)(=O)N3CCOCC3)c2)c1CC`: the AC50 was 14.1 µM (active).

In the case of `O=S(=O)(c1ccccc1)N1CCC2(CC1)CN(c1ccccn1)C2`, the AC50 result is “inactive”. As to `O=C(C=C1SCCS1)/C=C/c1ccco1`, the AC50 result is “inactive”.

`O=C(O)[C@@H]1CCCN1Cc1ccc2c(c1)OCO2`: the activity, negative = inhibition was -5.38% [at 11.4 µM] (inactive). Consider `COc1ccc(CCNC(=O)c2nnn(CC(=O)Nc3ccccc3C)c2N)cc1OC`, for which the AC50 was 15.8 µM (active). Turning to `O=C(Nc1ccc2oc(=O)c(C(=O)O)cc2c1)Oc1ccccc1`, the activity, negative = inhibition was -10.6% [at 11.4 µM] (inactive). Take `COc1ccc(C(=O)Nc2cccc(OC(=O)c3ccc(C)c(C)c3)c2)cc1`: the AC50 is 3.55 µM (active). On to `CCOC(=O)CC(NC(=O)c1cccs1)c1ccc(OCC)cc1` (stereo unspecified), for which the AC50 is 3.55 µM (active). Take `Cc1ccc(OCC(=O)N2CCN(c3ccc([N+](=O)[O-])c(N4CCOCC4)c3)CC2)cc1`: the AC50 was 7.94 µM (active). In the case of `Cc1ncc(CO)c(CO)c1O`, the AC50 result was “inactive”. `CCCCCCCCC(=O)N/N=C/c1ccccn1`: the AC50 result is “inactive”. Regarding `CC(C)(Oc1ccc(Cl)cc1)C(=O)Nc1cccnc1`, the AC50 was 14.1 µM (active). In the case of `Nc1nc(-c2cc(-c3cccc4ccccc34)nc(N)n2)cc(-c2cccc3ccccc23)n1`, the activity, negative = inhibition was 10.6% [at 11.4 µM] (inactive). For `Nc1cc(Cl)nc(N/N=C/c2ccccc2[N+](=O)[O-])n1`, the AC50 result is “inactive”. Same read-out and setting: with `COc1ccc(NC(=O)CSc2nnc(Cc3cccn3C)n2CCc2ccccc2)c(OC)c1` the figure was 11.2 µM (active). `Cn1cccc1C(=O)N1CCC2(CCCN(c3cccc(-c4ccccc4)c3)C2)CC1`: the AC50 is 3.98 µM (active). Regarding `N#CC(C#N)=C(N)/C(C#N)=C/c1ccc(O)cc1`, the AC50 entry was “inactive”.

On to `Cc1nc2c(O)cccc2c(=O)[nH]1`, for which the concentration at half-maximal activity (AC50) was 3.98 µM (active). For the compound `CC(C)(C)N1C(=O)[C@H]2[C@H]3[C@H](O)[C@H](O)C/C(=N/NC(=O)OCc4ccccc4)[C@@H]3CC[C@@H]2C1=O`, the activity, negative = inhibition was 29.2% [at 11.4 µM] (inactive). For `CCn1cc(-c2nnnn2-c2ccc(Cl)cc2)c(=O)c2ccccc21`, the AC50 result is “inactive”.
